Laboratory results as given in PubChem BioAssay (NCATS).
Records with an inconclusive call do not appear. A number with no mark means an inactive call. The source made the active and inactive calls. Calls come from the whole dose curve; as a rule, active = well fitted inhibition curve with a large enough effect; inconclusive = small, poorly fitted or top-dose-only effect; inactive = flat fitted curve, though single readings scatter. *1 amine or outer side, *2 acyl side, *3 side chain or, on linkers, in order; H or OH if unused. Where a SMILES comes first, the peptide text is derived from it. [ ]: non-standard residue; d: D form. The star is where a group is joined. ξ: configuration not given here. X9 = CCC(C)(N*)C(=O)C1CC[C@@H](C(=O)N[C@@H](Cc2ccccc2)C(=O)NCC(=O)O)N1; X8 = O=C([C@@H]1CC(O)CN1[*:1])[*:2]; aIle = CC[C@@H](C)[C@H](N)C(=O)O; Thr(3ξ) = CC(O)[C@H](N)C(=O)O; ξIva = CCC(C)(N)C(=O)O; Aib = CC(C)(N)C(=O)O

Tests used:
CRL-7250 = normal cell line; experiment: Cytotoxic Profiling of Annotated Libraries Using Quantitative High-Throughput Screening (AID 1296008); settings: Five cell lines viability, CellTiter-Glo ATP luminescence, 48-72 h; max response: hits give low values; note: potency is the fitted concentration of half-maximal effect; for max response: % is set by controls: 0 for no effect and ±100 for the full control effect
In short: (§1)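 Cells exposed to compounds for 48 or 72 hr at 37 degrees Celsius. Viability read as ATP-coupled luminescence with CellTiter-Glo after 10 min at room temperature.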

HEK293 = experiment: as above; settings: Five cell lines viability, CellTiter-Glo ATP luminescence, 48-72 h; max response: hits give low values
In short: as §1

HaCat [1] = experiment: as above; settings: Five cell lines viability, CellTiter-Glo ATP luminescence, 48-72 h; max response: hits give low values
In short: as §1

KB-3-1 = experiment: as above; settings: Five cell lines viability, CellTiter-Glo ATP luminescence, 48-72 h; max response: hits give low values
In short: as §1

NIH3T3 = experiment: as above; settings: Five cell lines viability, CellTiter-Glo ATP luminescence, 48-72 h; max response: hits give low values
In short: as §1

HACAT [2] = experiment: qHTS assay to identify novel small-molecules to repurpose for Merkel cell carcinoma treatment (AID 1296009); settings: MCC and control cell lines, CellTiter-Glo viability, 72 h; at 44.8 µM (top of the series) unless noted
In short: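 Dose-response viability screen; 72 hr exposure at 37 degree celsius; CellTiter-Glo added, 10 min room temperature, luminescence read; RLUs scaled between no-cell and DMSO wells.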
Note: nearly all actives have a fitted effect of over 60% in size.

SMILES | outcome (CRL-7250) | max response (HEK293) [%] | outcome (HaCat [1]) | max response (KB-3-1) [%] | outcome (NIH3T3) | outcome (HACAT [2]) | max response (CRL-7250) [%] | outcome (KB-3-1) | max response (NIH3T3) [%] | Potency (HEK293)
COc1cc(C2OCC3(O)C(c4ccc(O[C@@H]5O[C@H](CO)[C@@H](O)[C@H](O)[C@H]5O)c(OC)c4)OCC23O)ccc1O (stereo partly drawn) | inactive | -0.768 | inactive | 7.65 | inactive | inactive [at 17.4 µM] |  |  |  | 
CC(=O)OCC1=C[C@@H]2OC(=O)C3=CO[C@@H](O[C@@H]4O[C@H](CO)[C@@H](O)[C@H](O)[C@H]4O)[C@H]1[C@@H]32 |  | 4.59 | inactive |  |  | inactive [at 17.4 µM] | 2.42 | inactive | 0.706 | 
CC[C@@H]1C(=O)O[C@]23C=C[C@@H]4C(C(=O)OC)=CO[C@H](O[C@@H]12)[C@@H]43 |  | -18.1 | inactive | -9.89 |  | inactive | -23.4 |  | 1.97 | 
Cc1ccc(C)c(S(=O)(=O)n2cnc3ccccc32)c1 |  | -10.9 | inactive |  | inactive | inactive | -12.1 | inactive |  | 
COc1cc([C@H]2OC[C@](O)(Cc3ccc(O[C@@H]4O[C@H](CO)[C@@H](O)[C@H](O)[C@H]4O)c(OC)c3)[C@@H]2CO)ccc1O |  | 1.25 | inactive | 0.848 | inactive | inactive [at 17.4 µM] | -8.35 |  |  | 
Cc1occc(=O)c1O[C@@H]1O[C@H](CO[C@@H]2OC[C@](O)(CO)[C@H]2O)[C@@H](O)[C@H](O)[C@H]1O | inactive | 0.165 | inactive |  |  | inactive [at 17.4 µM] |  | inactive | 1.4 | 
C=Cc1ccc(O[C@@H]2O[C@H](CO[C@@H]3O[C@@H](C)[C@H](O)[C@@H](O)[C@H]3O)[C@@H](O)[C@H](O)[C@H]2O)cc1 |  | -5.77 | inactive | 6.98 |  | inactive [at 17.4 µM] | -5.44 |  | -1.18 | 
C[C@]1(OC(=O)/C=C/c2ccccc2)C[C@@H](O)[C@]2(O)C=CO[C@@H](O[C@@H]3O[C@H](CO)[C@@H](O)[C@H](O)[C@H]3O)[C@@H]21 |  | 3.08 | inactive | 8.76 | inactive | inactive [at 17.4 µM] | -4.65 |  |  | 
CCCC(=O)Nc1cccc(NC(=O)c2ccccc2Br)c1 | inactive | -4.38 | inactive | 8.7 |  | inactive |  |  | 3.78 | 
CC1=C2C[C@@]3(C)[C@@H](CCC[C@@H]3C)C[C@@]2(O)OC1=O | inactive | -2.55 | inactive | 8.04 | inactive | inactive |  |  |  | 
C=C(C)[C@H]1CC[C@]2(C(=O)O)CC[C@]3(C)C(CCC4[C@@]5(C)CCC(=O)C(C)(C)C5CC[C@]43C)C12 (stereo partly drawn) |  |  | inactive | -14.2 |  | inactive [at 17.4 µM] | -18.5 |  | -1.29 | 7.09 µM (active)
COCC1OC(OC(C)(C)C2CCC3(C)C=C(C4CCC5C4(C)CC(O)C4OC(C(C)(C)O)CCC45C)CCC3O2)C(NC(C)=O)C(O)C1O (stereo not drawn) | inactive | 2.29 | inactive | 7.28 |  | inactive [at 17.4 µM] |  |  | 1.37 | 
O=[N+]([O-])c1cc(Cl)ccc1S(=O)(=O)N1CCN(Cc2ccccc2)CC1 |  | -21.3 | inactive | -13.2 | inactive | inactive | -3.5 |  |  | 
COC(=O)C1=COC(O[C@@H]2O[C@H](CO)[C@@H](O)[C@H](O)[C@H]2O)/C(=C\COC(=O)/C=C/c2ccccc2)C1CC(=O)OCCc1ccc(O)cc1 (stereo partly drawn) |  | -5.04 | inactive |  | inactive | inactive [at 17.4 µM] | -7.39 | inactive |  | 
NC1(c2ccc(NC(=O)c3ccnc(-c4cc(C(=O)O)ccn4)c3)cc2)CC1 | inactive | -8.28 | inactive |  | inactive | inactive |  | inactive |  | 
CC/C=C\CC1C(CC(=O)O)CCC1OC1OC(CO)C(O)C(O)C1O (stereo not drawn) | inactive | 0.263 | inactive | 8.15 | inactive | inactive |  |  |  | 
CC1(C)CC[C@]2(C(=O)O[C@@H]3O[C@H](CO[C@@H]4O[C@H](CO[C@@H]5O[C@H](CO)[C@H](O)[C@H](O)[C@H]5O)[C@@H](O)[C@H](O)[C@H]4O)[C@@H](O)[C@H](O[C@@H]4O[C@H](CO)[C@@H](O)[C@H](O)[C@H]4O)[C@H]3O)[C@H](O)C[C@]3(C)C(=CCC4[C@@]5(C)CC[C@H](O[C@@H]6OC[C@@H](O)[C@H](O)[C@H]6O)[C@@](C)(C(=O)O)C5CC[C@]43C)[C@@H]2C1 (stereo partly drawn) |  | -1.97 | inactive |  | inactive | inactive [at 9.27 µM] | 2.11 | inactive |  | 
CCC(=O)N1CCc2cc(OC)c(O)cc2C1 |  | -5.69 | inactive | -5.14 |  | inactive | -24.5 |  | 3.84 | 
CC1=CCC(O)C2(C)CCC3C(C)C(=O)OC3C12 (stereo not drawn) |  | -18.2 | inactive | -6.48 |  | inactive | -3.96 |  | -0.383 | 
CC[C@@H](C)[C@H](NC(=O)C(C)(C)NC(=O)[C@H](CCC(N)=O)NC(=O)C(C)(CC)NC(=O)[C@H](Cc1c[nH]c2ccccc12)NC(C)=O)C(=O)N[C@H](C(=O)NC(C)(C)C(=O)N[C@@H](CC(C)C)C(=O)NC(C)(C)C(=O)N1CCC[C@H]1C(=O)N[C@@H](CCC(N)=O)C(=O)NC(C)(C)C(=O)N1CC(O)C[C@H]1C(=O)NC(C)(CC)C(=O)C1CC[C@@H](C(=O)N[C@@H](Cc2ccccc2)C(=O)NCC(=O)O)N1)C(C)O (stereo partly drawn) (Ac-W[ξIva]Q[Aib][aIle][Thr(3ξ)][Aib]L[Aib]PQ[Aib][X8]-X9) |  | -13.1 | inactive; activator | -1.3 |  | inactive; activator [at 4.96 µM] | -9.43 |  | -1.9 | 
CC(=O)NC1C(OC2CCC3(C)C(CCC4(C)C3CC=C3C5CC(C)(C)CCC5(C(=O)O)C(O)CC34C)C2(C)C)OC(CO)C(O)C1O (stereo not drawn) |  | -25.2 | inactive | 0.467 | inactive | inactive [at 17.4 µM] | -37.4 |  |  | 
COc1ccc(N2CCN(CCCNC(=O)Cn3c(=O)c4cccn4c4c(C)ccnc43)CC2)cc1 |  | -13.3 | inactive | 6.93 | inactive | inactive | -6.16 |  |  | 
O=C(O)c1cc(C(F)(F)F)ccc1N1CC[C@H](OCc2ccccn2)C1 | inactive | -6.22 | inactive | 6.78 | inactive | inactive |  |  |  | 
C=C1CC[C@@H]2[C@@](C)(CO[C@@H]3O[C@H](CO)[C@@H](O)[C@H](O)[C@H]3O)[C@H](O)CC[C@@]2(C)[C@@H]1CC/C(C)=C/CO[C@@H]1O[C@H](CO)[C@@H](O)[C@H](O)[C@H]1O | inactive | -9.45 | inactive | -3.96 |  | inactive [at 17.4 µM] |  |  | -12.7 | 
C/C=C/C=C/C=C/C(=O)N(C)C(C(=O)NC(C)C(=O)N1CCCC1C(N)=O)C(C)C (stereo not drawn) |  | 2.9 | inactive |  |  | inactive [at 17.4 µM] | -4.46 | inactive | 0.323 | 
COc1ccccc1N1CCN(CCCCNC(=O)c2ccc(-c3cscn3)cc2)CC1 |  |  | inactive | -12.5 |  | inactive | -3.11 |  | 1.48 | 20.6 µM (active)
CC(=O)OC/C(=C/C(=O)O)CC[C@@H]1C(C)=CC(=O)[C@@H]2C(C)(C)CCC[C@@]12C | inactive | -0.879 | inactive | -6.11 | inactive | inactive |  |  |  | 
CCCc1[nH]nc2c1C(c1cc(Cl)cc(Cl)c1O)C(C#N)=C(N)O2 (stereo not drawn) |  | -17.1 | inactive |  | inactive | inactive | -0.63 | inactive |  | 
